# Records with an inconclusive call do not appear. A call without a number means that no potency is given here. Active and inactive are the calls of the source. Unless noted, calls follow the shape of the dose curve; as a rule, active = well fitted curve in the direction sought with a large enough effect; inconclusive = small, poorly fitted or top-dose-only effect, or another doubt; inactive = no such curve, though single readings can be large; an effect the other way counts as inactive or inconclusive.
# Assays:
# [1] = NCATS anti-infectives library activity on HEK293 viability as a counter-qHTS vs the C. elegans viability qHTS (AID 1745854)
# In short: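 HEK293 cells, 1500 per well, exposed 24 hr at 37C in 5% CO2 to compounds in a 1:5 titration, up to 41.7 uM final. Viability read as CellTiter-Glo luminescence after 10 min at room temperature.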
# [2] = NCATS anti-infectives library activity on the primary C. elegans qHTS viability assay (AID 1745855; calls by dose curve; also: potency is read from the fitted curve at half-maximal effect)
# In short: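 Viability is taken from GFP fluorescence of PE254-GFP-FLuc C. elegans imaged by laser cytometry over 7 days. Ten L1 worms per well grow at 21 °C on TOP10 E. coli capsules with titrated compound; levamisole marks toxicity.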
# [3] = qHTS assay for small molecule antagonists of peroxisome proliferator-activated receptor delta signaling (AID 588535; active = well fitted inhibition curve with a large enough effect in the signal ratio, with a control signal flat, not every such curve was filed as active; the % refers to the signal ratio;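 as to max response: cells co-treated with a PPAR-delta agonist as stimulator during compound exposure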); conditions: HEK293T PPARd-UAS-bla, beta-lactamase FRET ratio, 18 h; 460 nm channel
# In short: (§1)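 Cells were seeded at 4000 per well in assay medium containing 2% charcoal/dextran FBS and held 5 hrs at 37 C. Compounds were then added for 18 hrs. CCF4 substrate was applied for 2 hrs at room temperature before fluorescence reading.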
# [4] = molecular target: Peroxisome proliferator-activated receptor delta (Homo sapiens) (UniProt Q03181); test: as above
# Chain of Peroxisome proliferator-activated receptor delta (Homo sapiens) (Q03181 whole entry, looked up): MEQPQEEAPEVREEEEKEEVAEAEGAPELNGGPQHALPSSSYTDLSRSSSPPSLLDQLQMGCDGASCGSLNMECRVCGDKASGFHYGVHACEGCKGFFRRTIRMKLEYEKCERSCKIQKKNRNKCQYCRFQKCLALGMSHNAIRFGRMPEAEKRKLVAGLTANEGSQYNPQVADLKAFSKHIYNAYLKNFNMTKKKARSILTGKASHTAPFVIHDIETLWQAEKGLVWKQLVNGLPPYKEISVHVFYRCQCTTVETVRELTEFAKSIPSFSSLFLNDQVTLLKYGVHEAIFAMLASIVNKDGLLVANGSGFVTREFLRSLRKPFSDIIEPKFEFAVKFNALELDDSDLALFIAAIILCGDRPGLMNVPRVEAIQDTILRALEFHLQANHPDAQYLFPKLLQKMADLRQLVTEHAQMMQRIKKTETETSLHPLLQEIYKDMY
# In short: as §1
# [5] = molecular target: Peroxisome proliferator-activated receptor gamma (Homo sapiens) (UniProt P37231); test: qHTS assay for small molecule agonists of peroxisome proliferator-activated receptor gamma signaling (AID 588536; active = well fitted curve in the direction sought with a large enough effect in the signal ratio, with a control signal flat, not every such curve was filed as active; the % refers to the signal ratio)
# Chain of Peroxisome proliferator-activated receptor gamma (Homo sapiens) (P37231 whole entry, looked up): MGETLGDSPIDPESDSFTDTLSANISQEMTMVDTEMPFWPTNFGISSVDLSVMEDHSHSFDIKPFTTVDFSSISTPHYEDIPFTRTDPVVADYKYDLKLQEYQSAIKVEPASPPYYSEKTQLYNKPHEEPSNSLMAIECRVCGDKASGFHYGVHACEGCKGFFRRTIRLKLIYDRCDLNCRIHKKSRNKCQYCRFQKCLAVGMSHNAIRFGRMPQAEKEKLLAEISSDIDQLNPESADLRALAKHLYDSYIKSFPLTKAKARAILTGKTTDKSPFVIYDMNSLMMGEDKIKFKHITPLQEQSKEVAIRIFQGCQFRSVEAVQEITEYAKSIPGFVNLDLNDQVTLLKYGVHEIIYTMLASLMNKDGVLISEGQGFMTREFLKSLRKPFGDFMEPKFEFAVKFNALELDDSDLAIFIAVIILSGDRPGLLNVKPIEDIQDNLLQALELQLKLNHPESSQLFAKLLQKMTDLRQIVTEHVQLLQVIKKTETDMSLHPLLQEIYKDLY
# In short: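 GeneBLAzer PPAR-gamma-UAS-bla HEK293 cells in 1% charcoal/dextran-treated FBS medium were treated 16 h at 37 C with compounds. Beta-lactamase activity was read by CCF4 ratio (460/530 nm). Response was normalized to 2 uM rosiglitazone (100%) and DMSO, then Hill-fitted for EC50 and efficacy.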
# [6] = molecular target: Peroxisome proliferator-activated receptor gamma (Homo sapiens) (UniProt P37231); test: qHTS assay for small molecule antagonists of peroxisome proliferator-activated receptor gamma signaling (AID 588537; active = well fitted inhibition curve with a large enough effect in the signal ratio, with a control signal flat, not every such curve was filed as active; the % refers to the signal ratio;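 also: reporter cells co-stimulated with 50 nM rosiglitazone agonist during compound treatment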)
# In short: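 Step one: plate 3000 HEK293 UAS-bla cells per well in medium with 1% stripped serum and hold 6-6.5 h at 37 C. Step two: add compound and 50 nM agonist for 16 h. Step three: CCF4 loading, fluorescence read.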
# [7] = molecular target: Vitamin D3 receptor (Homo sapiens) (UniProt P11473); test: qHTS assay for small molecule antagonists of vitamin D receptor signaling (AID 588541; calls by dose curve;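 also: receptor activated by calcitriol during compound treatment; series mostly up to about 77 µM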)
# Chain of Vitamin D3 receptor (Homo sapiens) (P11473 whole entry, looked up): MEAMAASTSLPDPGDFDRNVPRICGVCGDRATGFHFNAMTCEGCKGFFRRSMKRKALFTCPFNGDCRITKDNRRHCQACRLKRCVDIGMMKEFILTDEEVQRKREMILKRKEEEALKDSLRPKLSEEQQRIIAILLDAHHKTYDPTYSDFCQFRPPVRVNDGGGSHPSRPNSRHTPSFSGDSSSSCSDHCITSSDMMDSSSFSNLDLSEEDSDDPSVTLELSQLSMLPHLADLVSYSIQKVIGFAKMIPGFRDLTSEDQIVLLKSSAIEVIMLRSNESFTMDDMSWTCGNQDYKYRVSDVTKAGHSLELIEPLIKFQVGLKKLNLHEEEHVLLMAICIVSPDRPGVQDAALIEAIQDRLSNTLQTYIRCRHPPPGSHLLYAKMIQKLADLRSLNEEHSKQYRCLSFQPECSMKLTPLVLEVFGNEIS
# In short: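 VDR-UAS-bla HEK293T cells in 2% charcoal-stripped FBS were stimulated with 1-alpha,25-dihydroxyvitamin D3 (3 nM final) plus compound for 16 h at 37 C. The beta-lactamase CCF4 readout was normalized to 50 nM agonist and DMSO, and Hill fits gave IC50.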
# [8] = molecular target: Vitamin D3 receptor (Homo sapiens) (UniProt P11473); test: qHTS assay for small molecule agonists of vitamin D receptor signaling (AID 588543; calls by dose curve)
# In short: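 Agonist-mode beta-lactamase reporter: HEK293T VDR-UAS-bla cells in charcoal-stripped 2% FBS, compound series 16 h 37 C, CCF4 2 h RT. EC50 from Hill fit, scaled against DMSO and 50 nM calcitriol control.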
# [9] = qHTS assay for small molecule agonists of retinoid X receptor alpha signaling (AID 588544; calls by dose curve); conditions: HEK293T RXRa-UAS-bla, beta-lactamase reporter, 18 h; 530 nm emission
# [10] = molecular target: Retinoic acid receptor RXR-alpha (Homo sapiens) (UniProt P19793); test: as above
# Chain of Retinoic acid receptor RXR-alpha (Homo sapiens) (P19793 whole entry, looked up): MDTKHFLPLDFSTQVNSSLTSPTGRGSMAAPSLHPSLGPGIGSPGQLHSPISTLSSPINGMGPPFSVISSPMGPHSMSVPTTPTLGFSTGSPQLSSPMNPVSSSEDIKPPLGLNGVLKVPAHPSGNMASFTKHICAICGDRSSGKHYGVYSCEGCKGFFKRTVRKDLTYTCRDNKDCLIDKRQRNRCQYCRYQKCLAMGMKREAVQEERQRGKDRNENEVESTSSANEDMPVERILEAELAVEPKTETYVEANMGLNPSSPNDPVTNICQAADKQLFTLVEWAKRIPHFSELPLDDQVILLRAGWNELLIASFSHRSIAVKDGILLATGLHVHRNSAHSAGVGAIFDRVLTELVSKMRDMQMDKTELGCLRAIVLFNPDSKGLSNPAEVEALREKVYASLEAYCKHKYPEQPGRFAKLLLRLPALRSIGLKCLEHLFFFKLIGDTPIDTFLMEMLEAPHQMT
# [11] = molecular target: Thyroid hormone receptor beta (Homo sapiens) (UniProt P10828); test: qHTS assay for small molecule agonists of thyroid hormone receptor beta signaling (AID 588545; calls by dose curve)
# Chain of Thyroid hormone receptor beta (Homo sapiens) (P10828 whole entry, looked up): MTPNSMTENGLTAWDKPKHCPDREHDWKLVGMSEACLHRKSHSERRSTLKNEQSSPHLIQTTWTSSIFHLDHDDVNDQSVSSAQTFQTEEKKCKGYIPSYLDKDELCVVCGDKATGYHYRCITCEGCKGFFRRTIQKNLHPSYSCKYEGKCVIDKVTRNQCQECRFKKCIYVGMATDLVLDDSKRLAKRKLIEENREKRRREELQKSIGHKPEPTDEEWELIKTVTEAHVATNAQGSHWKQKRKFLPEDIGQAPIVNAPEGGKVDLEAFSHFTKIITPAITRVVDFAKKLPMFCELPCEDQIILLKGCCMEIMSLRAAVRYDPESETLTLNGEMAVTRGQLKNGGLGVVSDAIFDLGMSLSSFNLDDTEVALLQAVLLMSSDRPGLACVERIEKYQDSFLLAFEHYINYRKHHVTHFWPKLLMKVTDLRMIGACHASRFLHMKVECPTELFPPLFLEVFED
# In short: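 Agonist activity was read as beta-lactamase CCF4 fluorescence (405 ex, 460/530 em), scaled between DMSO (0%) and 10 nM T3 (100%), then Hill-fitted for EC50 and efficacy. HEK 293 TR-UAS-bla cells in 2% charcoal/dextran FBS medium were exposed 18 h at 37 C.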
# [12] = qHTS assay for small molecule antagonists of retinoid X receptor alpha signaling (AID 588546; active = well fitted inhibition curve with a large enough effect in the signal ratio, with a control signal flat, not every such curve was filed as active; the % refers to the signal ratio;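 also: cells stimulated with 9-cis-retinoic acid as agonist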); conditions: HEK293T RXRa-UAS-bla, beta-lactamase ratio, antagonist mode; measured here: W530 green channel, cytotoxicity proxy
# In short: (§2)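 Beta-lactamase reporter inhibition, read as CCF4 fluorescence ratio (ex 405, em 460/530 nm) after 2 h at RT. HEK293T UAS-bla cells, 2500/well, were stimulated with 9-cis-RA at 500 or 100 nM final alongside test compound for 18 h at 37 C.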
# [13] = molecular target: Retinoic acid receptor RXR-alpha (Homo sapiens) (UniProt P19793); test: as above; conditions: HEK293T RXRa-UAS-bla, beta-lactamase ratio, antagonist mode
# In short: as §2
# [14] = molecular target: Thyroid hormone receptor beta (Homo sapiens) (UniProt P10828); test: qHTS assay for small molecule antagonists of thyroid hormone receptor beta signaling (AID 588547; active = well fitted inhibition curve with a large enough effect in the signal ratio, with a control signal flat, not every such curve was filed as active; the % refers to the signal ratio;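 also: cells stimulated with 0.4 nM T3 agonist during compound exposure; series mostly up to about 77 µM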); conditions: TR-UAS-bla HEK293, beta-lactamase ratio, antagonist mode, 18 h
# In short: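 TR-UAS-bla GripTite HEK293 cells in 2% charcoal/dextran FBS medium; compounds 0.59 nM to 92 uM with T3 at 0.4nM final, 18 h at 37 C. Beta-lactamase read by CCF4 fluorescence (460/530 nm); Hill fits gave IC50 and efficacy.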
# [15] = qHTS assay for small molecule activators of the p53 signaling pathway (AID 651743; active = well fitted activation curve with a large enough effect in the signal ratio, not every such curve was filed as active; the % refers to the signal ratio; also: series mostly up to about 92 µM); conditions: HCT-116 p53RE-bla, beta-lactamase FRET ratio, 16 h; activation: stronger effect = higher value
# In short: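 HCT-116 p53RE-bla, 4,000 cells/well; 5 h settle; cpd/DMSO 16 h, 37 C; LiveBLAzer B/G 2 h RT; fluorescence intensity.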
# [16] = qHTS assay for small molecule activators of the nuclear factor-kappa B (NF-kB) signaling pathway (AID 651749; active = well fitted activation curve with a large enough effect in the signal ratio; the % refers to the signal ratio; also: series mostly up to about 77 µM); conditions: NF-kB-bla ME-180 cells, beta-lactamase FRET ratio, 16 h; stronger effect = higher value
# In short: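 Incubation lasted 16 hr at 37C in 5% CO2 after 23 nL compound addition to ME-180 NF-kB-bla cells. Activation appears as beta-lactamase-mediated FRET loss.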
# [17] = qHTS assay for environmental chemicals that activate the Aryl hydrocarbon Receptor (AhR) signaling pathway (AID 651777); conditions: 1A2-DRE human hepatoma cells, luciferase, 24 h; activation: stronger effect = higher value; also: nearly all actives have a fitted effect of over 15% in size
# In short: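 Luminescence read-out: One-Glo added for 30 min at RT after 24 hr compound treatment (37 C, 5% CO2) of human hepatoma cells expressing a DRE/CYP1A2 promoter–luciferase reporter; increased signal indicates AhR activation.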
# [18] = molecular target: Peroxisome proliferator-activated receptor alpha (Homo sapiens) (UniProt Q07869); test: qHTS assay for small molecule agonists of the peroxisome proliferator-activated receptor alpha (PPARalpha) signaling pathway (AID 651778); conditions: PathHunter PPARalpha complementation, chemiluminescence, 6 h; max response: stronger effect = higher value
# Chain of Peroxisome proliferator-activated receptor alpha (Homo sapiens) (Q07869 whole entry, looked up, the tested form may be a part): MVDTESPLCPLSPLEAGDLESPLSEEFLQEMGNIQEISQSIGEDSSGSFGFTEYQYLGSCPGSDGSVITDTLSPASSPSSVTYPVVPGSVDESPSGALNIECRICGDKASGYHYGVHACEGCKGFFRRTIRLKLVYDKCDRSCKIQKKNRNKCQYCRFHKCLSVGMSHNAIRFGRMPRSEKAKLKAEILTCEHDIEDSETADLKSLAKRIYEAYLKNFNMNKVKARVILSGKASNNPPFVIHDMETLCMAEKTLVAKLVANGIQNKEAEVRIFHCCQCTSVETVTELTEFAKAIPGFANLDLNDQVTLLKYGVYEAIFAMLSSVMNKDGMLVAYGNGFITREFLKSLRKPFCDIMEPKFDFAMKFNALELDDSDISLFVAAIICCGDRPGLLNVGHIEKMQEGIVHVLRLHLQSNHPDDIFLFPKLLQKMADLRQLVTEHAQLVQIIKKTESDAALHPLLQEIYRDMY
# In short: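 Enzyme-fragment complementation assay in which ligand-bound PPARalpha translocates and forms an active enzyme that generates chemiluminescence. Cells were plated overnight, exposed to compound for 6 hr at 37 C, and then given detection reagent for 60 min at room temperature.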
# [19] = qHTS assay for small molecule agonists of the antioxidant response element (ARE) signaling pathway measured by Nrf2-dependant transcriptional activity (AID 720636; active = well fitted curve in the direction sought with a large enough effect in the repeat runs; an effect the other way counts as inactive or inconclusive;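 also: HepG2 cells with an ARE-driven luciferase reporter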)
# In short: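 HepG2 ARE-luc reporter line, 1% dialyzed FBS; 6 hr attachment at 37 C, compound pinned in, 16 hr at 37 C/5% CO2; ONE-Glo, 30 min RT, luminescence read.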
# [20] = qHTS assay for small molecule agonists of the antioxidant response element (ARE) signaling pathway measured by Nrf2-dependant transcriptional activity - cell viability counter screen (AID 720653; active = well fitted curve in the direction sought with a large enough effect in the repeat runs; an effect the other way counts as inactive or inconclusive); conditions: ARE-bla HepG2 viability, CellTiter-Glo ATP luminescence, 16 h; max response: stronger effect = lower value
# In short: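 ARE-bla HepG2 cells treated with compounds for 16 h at 37C; this counter screen measures viability as intracellular ATP by CellTiter-Glo luminescence after 30 min at room temperature.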
# [21] = qHTS assay for cell viability of HEK293 cells (AID 743288); conditions: ATP luminescence (CellTiter-Glo), 18 h; max response: stronger effect = lower value; also: nearly all actives have a fitted effect of over 50% in size
# In short: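 Total intracellular ATP, measured with a luciferase-coupled reagent, indicates the number of viable HEK293 cells. Exposure to test chemicals lasts 18 h at 37 C in 1,536-well format at 2,000 cells/well.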
# [22] = qHTS assay for cell viability of the p53RE-bla HCT-116 cell line (AID 743292); also: nearly all actives have a fitted effect of over 55% in size
# In short: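 Luminescent ATP quantitation (CellTiter-Glo) served as the viability read-out; reagent was added after 16 h compound exposure at 37 C and read after 30 min at room temperature. Cells: p53RE-bla HCT-116, 4,000 per well.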
# [23] = molecular target: Glutathione peroxidase 1 (Homo sapiens) (UniProt P07203); test: Primary qHTS Assay for Inhibitors of Recombinant Selenoprotein Glutathione Peroxidase 1 (GPX1) (AID 1845191); also: nearly all actives have a fitted effect of over 65% in size
# Chain of Glutathione peroxidase 1 (Homo sapiens) (P07203 whole entry, looked up): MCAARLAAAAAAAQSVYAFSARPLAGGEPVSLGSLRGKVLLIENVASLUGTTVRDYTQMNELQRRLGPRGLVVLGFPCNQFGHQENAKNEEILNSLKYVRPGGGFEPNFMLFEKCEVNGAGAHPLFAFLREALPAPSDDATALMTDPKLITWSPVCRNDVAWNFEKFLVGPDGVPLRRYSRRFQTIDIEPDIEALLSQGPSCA
# In short: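 GR-coupled assay: compounds preincubated 30 min at room temperature with GPX1, then reaction started with CHP; final 10 nM GPX1, 1 mM GSH, 0.5 mM CHP, 0.5 mM NADPH, 100 nM GR, 0.01% BSA, pH 7.5 Tris buffer. NADPH fluorescence (340/450 nm) read at 0 and 15 min.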
# [24] = molecular target: Phospholipid hydroperoxide glutathione peroxidase GPX4 (Homo sapiens) (UniProt P36969); test: Primary qHTS Assay for Inhibitors of Recombinant Selenoprotein Glutathione Peroxidase 4 (GPX4) (AID 1845192); also: nearly all actives have a fitted effect of over 65% in size
# Chain of Phospholipid hydroperoxide glutathione peroxidase GPX4 (Homo sapiens) (P36969 whole entry, looked up): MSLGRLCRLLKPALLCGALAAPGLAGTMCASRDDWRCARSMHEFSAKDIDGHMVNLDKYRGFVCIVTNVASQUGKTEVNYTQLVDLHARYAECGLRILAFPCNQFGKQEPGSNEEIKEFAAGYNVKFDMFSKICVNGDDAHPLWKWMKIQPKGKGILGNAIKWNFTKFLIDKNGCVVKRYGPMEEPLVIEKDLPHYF
# In short: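 GR-coupled assay: recombinant GPX4 preincubated 30 min with compound at room temperature; final 200 nM GPX4, 1 mM GSH, 0.5 mM cumene hydroperoxide, 0.5 mM NADPH, 100 nM GR, 0.01% BSA, pH 7.5 Tris. NADPH fluorescence (340/450 nm) read at 0 and 15 min.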
# [25] = molecular target: Nuclear receptor subfamily 1 group I member 2 (Rattus norvegicus) (UniProt Q9R1A7); test: qHTS assay for small molecule activators of the rat pregnane X receptor (rPXR) signaling pathway (AID 651751; call rule not given here); conditions: rPXR reporter cells, luciferase (One-Glo), 24 h
# Chain of Nuclear receptor subfamily 1 group I member 2 (Rattus norvegicus) (Q9R1A7 whole entry, looked up): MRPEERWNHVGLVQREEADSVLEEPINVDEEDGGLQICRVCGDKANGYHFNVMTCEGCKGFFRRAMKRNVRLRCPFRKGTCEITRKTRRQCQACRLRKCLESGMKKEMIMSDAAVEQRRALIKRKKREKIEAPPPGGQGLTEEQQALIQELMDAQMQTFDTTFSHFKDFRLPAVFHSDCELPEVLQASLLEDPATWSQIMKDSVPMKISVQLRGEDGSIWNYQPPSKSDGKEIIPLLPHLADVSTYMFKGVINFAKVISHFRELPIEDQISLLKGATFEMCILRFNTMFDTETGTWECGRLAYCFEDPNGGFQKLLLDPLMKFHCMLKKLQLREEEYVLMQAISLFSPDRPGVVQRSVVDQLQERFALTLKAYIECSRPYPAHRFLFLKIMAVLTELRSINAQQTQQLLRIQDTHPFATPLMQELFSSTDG
# [26] = qHTS assay for small molecule activators of the human pregnane X receptor (PXR) signaling pathway (AID 720659; call rule not given here)
structure (smiles),measurement,setting,value
CC(=O)OC(C)(C)CCC(=O)[C@](C)(O)C1[C@H](O)C[C@@]2(C)C3CC=C4C(C[C@H](O)[C@@H](O)C4(C)C)[C@]3(C)C(=O)C[C@]12C (stereo partly drawn),Potency,[1],inactive
Cc1ccc(N)cc1C(=O)N[C@H](C)c1cccc2ccccc12,Potency,[1],inactive
CC(=O)Nc1ccc(C)c(C(=O)N[C@H](C)c2cccc3ccccc23)c1,Potency,[1],inactive
Cc1nc(N(C)C(=O)Cc2ccc(-c3ccccn3)cc2)sc1S(N)(=O)=O,Potency,[1],inactive
NC1=N[C@@](c2cccc(-c3cncnc3)c2)(c2ccnc(C(F)F)c2)c2cccc(F)c21,Potency,[1],inactive
C=C1CCC2C(C)(CO)C(O)CCC2(C)C1C/C=C1\C=COC1=O (stereo not drawn),Potency,[1],inactive
CC(C)(C)c1cc(C(=O)/C(C#N)=N/Nc2cccc(Cl)c2)no1,Potency,[1],inactive
same,Potency,[2],14.5 µM (active)
C[Si](C)(C)O[Si](C)(C)O[Si](C)(C)C,max response,[3],25.8%
same,Potency,[4],inactive
same,outcome,[5],inactive
same,outcome,[6],inactive
same,outcome,[7],inactive
same,outcome,[8],inactive
same,max response,[9],-9.58%
same,outcome,[10],inactive
same,outcome,[11],inactive
same,max response,[12],-9.81%
same,max response,[13],-6.04% (inactive)
same,activity change % (negative = inhibition),[14],-8.82% (inactive)
same,activation,[15],-8.05% (inactive)
same,activation,[16],-3.32% (inactive)
same,activation,[17],-0.707% (inactive)
same,max response,[18],0.325% (inactive)
same,Potency,[19],inactive
same,max response,[20],4.82% (inactive)
same,max response,[21],-3.28% (inactive)
same,Potency,[22],inactive
same,Potency,[1],inactive
same,Potency,[23],inactive
same,Potency,[24],inactive
same,max response,[25],0.588% (inactive)
same,outcome,[26],inactive
